Screens as filed in PubChem BioAssay.
Rows were chosen to be rich in hits. Some 1.6% of all compounds tested hit in one or more screens of this group.
KCNQ2 enhance = potentiators of rat KCNQ2 potassium channel | CHO-K1 KCNQ2, FluxOR thallium flux fluorescence; active compounds read high | B-score at 10 µM | 0.54% of 310,000 active | AID 2239, 2010 | Potassium voltage-gated channel subfamily KQT member 2 (Rattus norvegicus), O88943;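 active means fluorescence ratio B-score at least 3 SD of library B-scores, with initial fluorescence B-score within 3 of them, cut at about 5.3 in these data; same plate scores as AID 2156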;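 further: B-score of peak minus minimum over baseline fluorescence ratio after K+ and Tl+ stimulus; positive B-score means potentiation of KCNQ2 with more thallium influx and brighter signal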
KCNQ2 block = rat KCNQ2 potassium channel inhibitors, primary screen, cell-based, CHO-K1, FluxOR thallium flux, B-score | Potassium voltage-gated channel subfamily KQT member 2 (Rattus norvegicus), O88943 | 20 min; active compounds read low | B-score at 10 µM | 1.1% of 310,000 active;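 active means fluorescence ratio B-score at most minus 3 library SDs, with starting brightness B-score within 2 library SDs, cut at about -5.5 in these data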
Kir21 conf inh = mouse Kir2.1 channel blockers, retest, confirmation, cell-based, FluxOR thallium flux, duplicate; shares compounds with KCNQ2 enhance; Kir2.1-expressing cells, FluxOR thallium flux fluorescence; active compounds read low; Tl flux remaining, % of negative control (active compounds read low), % at 10 µM; 41% of 2,300 active; AID 2032, 2009;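 active means Primary-screen hit whose thallium flux fell at least 3 control SD below untreated wells in both duplicates, with normal baseline fluorescence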;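 further: 0% = blank wells without stimulus and 100% = stimulated no-compound controls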
HEK293 ctr = counter-screen for Kir2.1 inhibitors: effect in parental HEK293 cells | shares compounds with KCNQ2 enhance | FluxOR thallium flux fluorescence; 0% = unstimulated blank wells | FluxOR signal as % of negative control (100 = no effect), % at 10 µM | 19% of 2,300 active | AID 2105;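 active means dye signal at least 3 control SD above or below untreated wells in both duplicates, raw fluorescence within 3, either direction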;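 further: percent is based on the flux ratio of peak minus minimum fluorescence over baseline F0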
CHO-K1 Tl ctr = nonspecific thallium flux increase in parental CHO-K1, confirmation, counter-screen for KCNQ2 potentiator project, cell-based, FluxOR thallium flux, duplicate; shares compounds with KCNQ2 enhance; parental CHO-K1 cells, FluxOR thallium flux fluorescence; zero = vehicle mean+3SD, 100% = vehicle-minus-blank window; activity increase over 3SD of controls, % at 10 µM; 43% of 1,200 active;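 active means signal rise of at least 3 SD above the untreated control mean, in both duplicate wells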;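 further: counter screen of KCNQ2 potentiator hits so any rise reflects channel-independent effects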
KCNQ1 pot spec = human KCNQ1 channel potentiation off-target, confirmation, selectivity assay for KCNQ2 potentiator project, cell-based, CHO, FluxOR thallium flux. 28% of 1,200 active. activation over 3SD threshold, % at 10 µM. shares compounds with KCNQ2 enhance. CHO KCNQ1 stable, FluxOR thallium flux fluorescence; beyond 3SD, as % of vehicle-control signal;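 active means fluorescence ratio rise of at least 3 SD of vehicle wells above their mean, in both replicate wells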;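 further: 0% = vehicle mean plus 3 SD and 100% = vehicle minus unstimulated blank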
KCNQ2 pot confirm = rat KCNQ2 channel potentiators, confirmation, cell-based, CHO, FluxOR thallium flux, duplicate. shares compounds with KCNQ2 enhance. CHO-KCNQ2 cells, FluxOR thallium flux fluorescence. potentiation, less the hit threshold, % at 10 µM. 68% of 1,200 active;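 active means fluorescence ratio rising 3 SD or more over the vehicle control mean in both replicates, plus primary screen hit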;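 further: peak minus minimum thallium fluorescence divided by baseline after K/Tl stimulus; 0% = vehicle mean plus 3 SD and 100% = vehicle minus unstimulated blank difference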
Kir2-1 sel = mouse Kir2.1 channel activation off-target, confirmation, selectivity assay for KCNQ2 potentiator project, cell-based, HEK293, FluxOR thallium flux. shares compounds with KCNQ2 enhance. HEK293 Kir2.1, FluxOR thallium flux fluorescence. activity over 3SD threshold, % at 10 µM. 2% of 1,200 active. AID 2345, 2010;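 active means fluorescence ratio rise of at least 3 SD above the vehicle-control mean, seen in both replicates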;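 further: 0% = vehicle mean plus 3 SD and 100% = vehicle minus no-stimulus blank window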
KCNQ2 W236L pot = potentiators of retigabine-insensitive KCNQ2 W236L, mechanism study for KCNQ2 potentiator project, cell-based, rat KCNQ2 W236L, CHO, automated patch clamp | shares compounds with KCNQ2 enhance | automated patch clamp current | current increase over 3SD of negative controls (%), active compounds read high, % at 25 µM | 10% of 940 active;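 active means current increase at least 3 SD of the untreated controls above them in both duplicate recordings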
An asterisk follows results filed as active; i = inactive; x = not tested or not shown.

SMILES | KCNQ2 enhance | KCNQ2 block | Kir21 conf inh | HEK293 ctr | others
Cc1cc([N+](=O)[O-])ccc1NC(=O)c1csc(C)c1C | 0.94 | i | x | x
O=C(C1CCN(S(=O)(=O)c2ccc(F)cc2)CC1)N1CCCC(C(F)(F)F)C1 (stereo not given) | 0.02 | i | x | x
COc1ccccc1NS(=O)(=O)c1ccc2oc(N)nc2c1 | 0.66 | i | x | x
COc1ccc(CNC(=S)NC2CCCC2)cc1 | 0.39 | i | x | x
O=C(N/N=C/C1C(c2ccccc2)C1(Cl)Cl)c1cccc(Cl)c1 (stereo not given) | x | i | x | x
C/C=C(\C)C(=O)NCCN1C2=NC[C@H](Cc3ccccc3)N2C[C@@H]1Cc1ccc(OC)cc1 | 0.09 | i | x | x
COc1ccc(CNCC(O)(c2ccccc2)c2ccc(Cl)cc2)cc1 (stereo not given) | -5.6 | -5.6* | 62%* | i
O=C(NC1CC(=O)N(c2ccc(Cl)cc2)C1)N1CCN(C(=O)c2ccco2)CC1 (stereo not given) | 0.79 | i | x | x
CCN1c2ccccc2-c2nc3ccccc3n2C1c1ccco1 (stereo not given) | x | i | i | i
COc1ccc(CCNC(=O)CSc2ccccn2)cc1OC | 0.58 | i | x | x
CC(=O)N1CC(C)Sc2ccc(S(=O)(=O)NCc3ccccc3Cl)cc21 (stereo not given) | x | i | 75%* | i
c1ccc(Cc2nn3c(C4COc5ccccc5O4)nnc3s2)cc1 (stereo not given) | x | i | x | x
CCc1ccc(OCC(=O)NNC(=O)c2cc(S(=O)(=O)N(C)C)ccc2N2CCCC2)cc1 | 0.12 | i | x | x
Cc1cc(OCC(F)(F)C(F)(F)C(F)(F)C(F)F)nc(N)n1 | 2.7 | i | x | x
CCCc1cc(=O)[nH]c2nnc(SCC(=O)N3CC(C)OC(C)C3)n12 (stereo not given) | x | i | x | x
NC(=O)SCC(=O)Nc1ccc(Cl)cc1 | 6* | i | i | i | CHO-K1 Tl ctr=-10;KCNQ1 pot spec=20*;KCNQ2 pot confirm=20*;Kir2-1 sel=-40;KCNQ2 W236L pot=i
COc1cc(/C=C/c2ccc3cccc(O)c3n2)ccc1O | 17* | i | i | 142%* | CHO-K1 Tl ctr=7.5*;KCNQ1 pot spec=35*;KCNQ2 pot confirm=12*;Kir2-1 sel=-37;KCNQ2 W236L pot=i
Nc1c(Cl)cc(-c2csc(N3CCCC3c3nc4cc(Cl)c(N5CCCCC5)cc4n3CCOCCO)n2)cc1Cl (stereo not given) | 6.3* | i | i | i | CHO-K1 Tl ctr=3.5*;KCNQ1 pot spec=-22;KCNQ2 pot confirm=-11;Kir2-1 sel=-24;KCNQ2 W236L pot=i
Cn1nnnc1SCCNC(=O)C1CCC(=O)N(CCc2cccc(F)c2)C1 (stereo not given) | x | i | x | x
O=C1C(Cl)=C(Nc2ccccc2)C(=O)c2ccccc21 | x | i | x | x
CCCCCC/C(C)=C1/SC(=S)NC1=O | 22* | i | i | 438%* | CHO-K1 Tl ctr=6.0*;KCNQ1 pot spec=-23;KCNQ2 pot confirm=104*;Kir2-1 sel=-3;KCNQ2 W236L pot=71%*
